Inconclusive results are not listed. A call without a number means that no potency is given here. The source made the active and inactive calls. Calls follow the shape of the dose curve; as a rule, active = well fitted curve in the direction sought with a large enough effect; inconclusive = small, poorly fitted or top-dose-only effect, or another doubt; inactive = no such curve, though single readings can be large; an effect the other way counts as inactive or inconclusive.
Assays:
[1] = qHTS of pediatric cancer cell lines to identify multiple opportunities for drug repurposing: Primary screen for A673 cells (AID 1347092); conditions: A673 Ewing sarcoma viability, CellTiter-Glo ATP luminescence, 48 h; series mostly up to 46 µM; also: nearly all actives have a fitted effect of over 45% in size
Procedure, shortened: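 Cell viability of A673 measured by CellTiter-Glo ATP luminescence after 48 hours compound exposure. Dilution series spanned 0.78 nM to 46 µM (MIPE, 11-point) or 0.59 nM to 46 µM (NPC, 8-point); bortezomib 2.3 uM positive control.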

[2] = qHTS of pediatric cancer cell lines to identify multiple opportunities for drug repurposing: Primary screen for SK-N-MC cells (AID 1347093); conditions: SK-N-MC viability, CellTiter-Glo luminescence, 48 h; series mostly up to 46 µM
Procedure, shortened: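 Metabolically active cells were quantified by ATP-dependent luminescence (CellTiter-Glo, 15 min at room temperature) following 48 h treatment. Cells had been plated at 500-1,000 per well and settled for 5 h beforehand.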

[3] = qHTS of pediatric cancer cell lines to identify multiple opportunities for drug repurposing: Primary screen for BT-37 cells (AID 1347094); conditions: BT-37 viability, CellTiter-Glo luminescence, 48 h; series mostly up to 57.3 µM
Procedure, shortened: (§1)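 Viability was measured as metabolically active cells after 48 hours of treatment, read by CellTiter-Glo luminescence. Compounds were tested at multiple final concentrations, giving concentration-response curves.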

[4] = qHTS of pediatric cancer cell lines to identify multiple opportunities for drug repurposing: Primary screen for NB-EBc1 cells (AID 1347095); conditions: NB-EBc1 neuroblastoma viability, CellTiter-Glo luminescence, 48 h; series mostly up to 46 µM
Procedure, shortened: as §1

[5] = qHTS of pediatric cancer cell lines to identify multiple opportunities for drug repurposing: Primary screen for U-2 OS cells (AID 1347096); conditions: U-2 OS viability, CellTiter-Glo luminescence, 48 h; series mostly up to 46 µM; also: nearly all actives have a fitted effect of over 50% in size
Procedure, shortened: (§2)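 Cells (500-1,000/well) in growth media were settled 5 h at 37 degrees C, then given compounds for 48 h. Viability was read as CellTiter-Glo luminescence. Primary runs used MIPE at 11 points (0.78 nM-46 µM) and NPC at 8 points (0.59 nM-46 µM); follow-ups used 11 points.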

[6] = qHTS of pediatric cancer cell lines to identify multiple opportunities for drug repurposing: Primary screen for Saos-2 cells (AID 1347097); conditions: Saos-2 viability, CellTiter-Glo ATP luminescence, 48 h; series mostly up to 46 µM; also: nearly all actives have a fitted effect of over 40% in size
Procedure, shortened: as §1

[7] = qHTS of pediatric cancer cell lines to identify multiple opportunities for drug repurposing: Primary screen for SK-N-SH cells (AID 1347098); conditions: SK-N-SH viability, CellTiter-Glo luminescence, 48 h; series mostly up to 57 µM; also: nearly all actives have a fitted effect of over 65% in size
Procedure, shortened: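 Cells (500-1,000/well) rested 5 h, then received compounds for 48 h; metabolically active cells were measured by CellTiter-Glo luminescence. Final concentrations spanned up to 46 µM (MIPE, 11-point) or 0.59 nM-46 µM (NPC, 8-point) in primary screens, 11-point in follow-ups.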

[8] = qHTS of pediatric cancer cell lines to identify multiple opportunities for drug repurposing: Primary screen for NB1643 cells (AID 1347099); conditions: NB1643 neuroblastoma viability, CellTiter-Glo luminescence, 48 h; series mostly up to 46 µM; also: nearly all actives have a fitted effect of over 50% in size
Procedure, shortened: as §1

[9] = qHTS of pediatric cancer cell lines to identify multiple opportunities for drug repurposing: Primary screen for LAN-5 cells (AID 1347100); conditions: LAN-5 neuroblastoma viability, CellTiter-Glo luminescence, 48 h; series mostly up to 46 µM
Procedure, shortened: as §2
Potency is read from the fitted curve at half-maximal effect.

SMILES | Potency [1] | Potency [2] | Potency [3] | Potency [4] | Potency [5] | Potency [6] | Potency [7] | Potency [8] | Potency [9]
O=C(CCN1CCN(CCO)CC1)N1c2ccccc2Sc2ccc(C(F)(F)F)cc21 | inactive | inactive | inactive | inactive | inactive | inactive | inactive | inactive | inactive
O=C(O)Cc1ccc(-c2ccccc2)cc1 | inactive | inactive | inactive | inactive |  | inactive | inactive | inactive | inactive
O=C(OCc1ccccc1)c1ccccc1 | inactive | inactive | inactive | inactive | inactive |  | inactive | inactive | inactive
O=C(/C=C/c1ccccc1)NCCO | inactive | inactive | inactive | inactive | inactive |  | inactive | inactive | inactive
COc1ccnc2c1CCCCC2S(=O)c1nc2ccccc2[nH]1 (centres undefined) | inactive | inactive | inactive | inactive | inactive |  | inactive | inactive | inactive
CCCCCCCCCCCCCCCCCC(=O)O | inactive | inactive | inactive | inactive | inactive |  | inactive | inactive | inactive
CNC(=O)c1c(I)c(NC(=O)CCCCC(=O)Nc2c(I)c(C(=O)O)c(I)c(C(=O)NC)c2I)c(I)c(C(=O)O)c1I | inactive | inactive | inactive | inactive | inactive |  | inactive | inactive | inactive
c1ccc2sc(SN3CCOCC3)nc2c1 | inactive | inactive | inactive | inactive |  |  | inactive | inactive | inactive
O=C(CS)Nc1ccccc1 |  |  | inactive |  |  |  | inactive |  | 
Cc1ccc(O)c(-n2nc3ccccc3n2)c1 | inactive | inactive | inactive | inactive |  |  | inactive | inactive | inactive
c1ccc(CCNc2nc(-c3ccccc3)cs2)cc1 |  | inactive | inactive |  |  |  |  | inactive | inactive
COc1ccc(-c2cc(=S)ss2)cc1 | inactive | inactive | inactive |  | inactive |  | inactive | inactive | inactive
Clc1ccccc1-c1nc(-c2ccncc2)no1 | inactive | inactive | inactive | inactive |  |  |  | inactive | inactive
Cc1cc(O)c2ccccc2c1O | 10600 nM (active) | 21100 nM (active) |  |  |  |  | 34400 nM (active) | 18800 nM (active) | 
CCCC(=O)OC[C@@H](OC(=O)CCC)[C@@H](OC(=O)CCC)[C@H](Cn1c2nc(=O)[nH]c(=O)c-2nc2cc(C)c(C)cc21)OC(=O)CCC |  |  |  |  | inactive |  | inactive | inactive | 
O=C1CN(/N=C/c2ccc([N+](=O)[O-])o2)C(=O)N1 |  | inactive | inactive | inactive | inactive | inactive | inactive | inactive | inactive
Nc1nc2ccc([N+](=O)[O-])cc2s1 | inactive |  |  | inactive |  | inactive |  |  | inactive
CCCOC(=O)c1ccc(O)cc1 |  | inactive | inactive | inactive | inactive |  | inactive | inactive | inactive
COC(=O)Nc1nc2ccc(C(=O)C3CC3)cc2[nH]1 | 1060 nM (active) | 1060 nM (active) | 2190 nM (active) | 596 nM (active) |  |  |  |  | 841 nM (active)

SMILES | Potency [1] | Potency [2] | Potency [3] | Potency [4] | Potency [5] | Potency [6] | Potency [7] | Potency [8] | Potency [9]
COc1cc2c3cc1Oc1cc(ccc1O)C[C@@H]1c4c(cc(OC)c(O)c4Oc4ccc(cc4)C[C@@H]3N(C)CC2)CC[N+]1(C)C | inactive |  | inactive | inactive |  | inactive | inactive | inactive | inactive
O=c1[nH]c2ccccc2n1CCCN1CCN(C(c2ccccc2)c2ccccc2)CC1 |  |  |  | inactive | inactive |  | 24400 nM (active) | inactive | 
Nc1cc(-c2ccncc2)c[nH]c1=O | inactive | inactive | inactive |  |  |  | inactive | inactive | 
O=Cc1ccc(O)c(O)c1O |  |  | inactive | inactive |  |  |  |  | 
COC(=O)C1=C(C)NC(C)=C(C(=O)OCC(C)=O)C1c1ccccc1[N+](=O)[O-] (centres undefined) |  | 13300 nM (active) |  |  |  |  |  |  | inactive
Cc1c(Nc2ncccc2C(=O)O)cccc1C(F)(F)F | inactive | 21100 nM (active) | inactive |  | inactive |  | inactive | inactive | inactive
O=c1cc(-c2ccccc2)oc2ccccc12 |  | inactive |  | inactive |  |  |  |  | inactive
Oc1c(Br)cc(Br)c2cccnc12 | 3350 nM (active) | 10600 nM (active) |  | 10600 nM (active) | inactive |  |  |  | 
Nc1ccc([N+](=O)[O-])cc1O | 1 nM (active) | 1 nM (active) |  | 15400 nM (active) |  |  | inactive |  | 
Cc1c(C(=O)O)c(O)cc2c1C(=O)c1c(O)c([C@@H]3O[C@H](CO)[C@@H](O)[C@H](O)[C@H]3O)c(O)c(O)c1C2=O | inactive |  |  |  | inactive |  | inactive | inactive | 
CN1CCN(c2cc3c(nn2)Oc2ccccc2N3C)CC1 | inactive | inactive | inactive | inactive |  |  | inactive | inactive | inactive
CC(C)OC(=O)c1cc(C(=O)OC(C)C)cc([N+](=O)[O-])c1 | inactive |  | inactive | inactive |  |  | inactive | inactive | inactive
NC(=O)C(c1ccccc1)(c1ccccc1)[C@@H]1CCN(CCc2ccc3c(c2)CCO3)C1 | inactive | inactive | inactive |  |  |  | inactive | inactive | inactive
COc1cccc2c1C(=O)c1c(O)c3c(c(O)c1C2=O)C[C@@](O)(C(=O)CO)C[C@@H]3O[C@H]1C[C@H](N)[C@H](O[C@@H]2CCCCO2)[C@H](C)O1 | 1060 nM (active) | 211 nM (active) | 246 nM (active) | 75 nM (active) |  |  | 97 nM (active) | 596 nM (active) | 266 nM (active)
CC(C(=O)O)c1ccc(C(=O)c2cccs2)cc1 (centres undefined) | inactive | inactive | inactive | inactive |  |  | inactive | inactive | inactive
CN(C)c1ccc(C(=C2C=CC(=[N+](C)C)C=C2)c2ccccc2)cc1 | 42.2 nM (active) | 53.1 nM (active) | 97.8 nM (active) |  | 1330 nM (active) | 53.1 nM (active) | 1090 nM (active) | 133 nM (active) | 
Nc1ccc(O)c([N+](=O)[O-])c1 | inactive |  | inactive | inactive |  |  |  | inactive | 
[O-][n+]1ccccc1SSc1cccc[n+]1[O-] | 73.1 nM (active) | 58 nM (active) | 3010 nM (active) |  | 231 nM (active) | 92 nM (active) | 67 nM (active) | 92 nM (active) | 

— PubChem BioAssay (NCATS)
